Measurements: PubChem BioAssay (EPA / NIEHS)
Inconclusive results are not listed. A structure can be active in one record and inactive in another. Active and inactive are the calls of the source. How the source made its calls: active means hit-call score of the fitted dose curve at least 0.9, where 1 is the maximum; inconclusive means response in the unintended direction; inactive means score below 0.9.

Each compound was assayed against Peroxisome proliferator-activated receptor gamma (Homo sapiens) (UniProt P37231) (assay: ATG_PPARg_TRANS: Attagene TRANS-FACTORIAL HepG2 Assay for human Peroxisome Proliferator-activated Receptor-gamma (PPARg) (AID 2283007)).
Sequence of Peroxisome proliferator-activated receptor gamma (Homo sapiens) (P37231 whole entry, looked up): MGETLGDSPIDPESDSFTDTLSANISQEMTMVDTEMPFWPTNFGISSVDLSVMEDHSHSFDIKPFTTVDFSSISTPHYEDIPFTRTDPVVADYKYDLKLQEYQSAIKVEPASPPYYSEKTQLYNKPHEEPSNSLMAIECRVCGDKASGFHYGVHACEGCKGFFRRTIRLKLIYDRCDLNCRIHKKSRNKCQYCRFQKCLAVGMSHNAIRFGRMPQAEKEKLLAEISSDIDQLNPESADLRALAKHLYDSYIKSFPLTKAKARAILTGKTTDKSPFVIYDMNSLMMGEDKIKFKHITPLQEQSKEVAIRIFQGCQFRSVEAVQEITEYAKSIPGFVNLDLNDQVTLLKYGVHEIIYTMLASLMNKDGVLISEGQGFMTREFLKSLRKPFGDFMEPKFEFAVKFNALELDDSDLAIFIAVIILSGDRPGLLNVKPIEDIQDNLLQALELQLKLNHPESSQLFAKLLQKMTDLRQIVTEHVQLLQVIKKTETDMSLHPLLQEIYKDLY
Protocol: ATG_TRANS is a cell-based, multiplexed-readout assay that uses HepG2, a human liver cell line, with measurements taken at 24 hours after chemical dosing in a 24-well plate.ATG_PPARg_TRANS is one of 30 assay component(s) measured or calculated from the ATG_TRANS assay. It is designed to make measurements of mRNA induction, a form of inducible reporter, as detected with fluorescence intensity signals by Reverse transcription polymerase chain reaction (RT-PCR) and Capillary electrophoresis technology.Data from the assay component ATG_PPARg_TRANS was analyzed into 1 assay endpoint. This assay endpoint, ATG_PPARg_TRANS, was analyzed in the positive analysis fitting direction relative to DMSO as the negative control and baseline of activity. Using a type of inducible reporter, measures of mRNA for gain-of-signal activity can be used to understand the reporter gene at the transcription factor-level as they relate to the gene PPARG. Furthermore, this assay endpoint can be referred to as a primary readout, because this assay has produced multiple assay endpoints where this one serves a reporter gene function. To generalize the intended target to other relatable targets, this assay endpoint is annotated to the nuclear receptor intended target family, where the subfamily is non-steroidal.
Human liver HepG2 cells are transiently transfected with multiple reporter transcription units (MRTUs) in 6-well plates using FuGene 6 reagent (Roche; 3 ml FuGene/1 mg DNA). The MRTU constructs are regulated by a cis-regulating element (promoter). […] A major difference between the CIS and TRANS system is that in CIS activities of endogenous TFs are measured, whereas the TRANS assay evaluates changes in activities of exogenous, chimeric NR-Gal4 proteins. […] At the end of 24 hour incubation, total RNA was isolated using TriZol reagent (Invitrogen). The isolated RNA is then reverse-transcribed using oligo(dT) primer and Mo-MLV reverse transcriptase (Invitrogen) with DNAse I (Ambion) treatment for 30 min. The one-tenth of the produced cDNA was amplified by PCR using Taq DNA polymerase (Invitrogen) and two reporter sequence-specific primers. The PCR products were fluorescently labeled by primer extension with 6-arboxyfluorescein (6-FAM) 5'-labeled reporter sequence-specific primer (2 min at 95 C, 20 s at 68 C and 10 min at 72 C) and these products were digested with 5U of HpaI (New England Biolabs) for 2h at 37 C. The fragments were purified using Qiaquick PCR columns (Qiagen), analyzed on an ABI 3130xL genetic analyzer (Applied Biosystems) with peak positions identified by using a set of X-rhodamine (ROX)-labeled MapMarker1000 molecular weight standards (BioVentures). The raw capillary electrophoresis data was processed using Attagraph software (Attagene).

| SMILES | outcome | AC50 |
| --- | --- | --- |
| Brc1cc(Br)cc(Br)c1 | inactive | – |
| C=CC(=O)OCC(CO)(COC(=O)C=C)COC(=O)C=C | inactive | – |
| CC(=O)CCC=C(C)CCC=C(C)C | – | 36.6 µM (active) |
| CCCc1ccc(O)cc1 | inactive | – |
| CCCCCc1cccc(=O)o1 | – | 10.6 µM (active) |
| C=CC(C)(CCC=C(C)C)OC(=O)CC (stereo not given) | inactive | – |
| C=CCOC(=O)/C=C\C(=O)OCC=C | – | 1.96 µM (active) |
| CC(C)CCOC(=O)CC(C)C | inactive | – |
| CC(=O)c1ccc2ccccc2c1 | inactive | – |
| CCCCC(CC)COCCO (stereo not given) | inactive | – |
| O=C(c1ccc(OCCN2CCCCC2)cc1)c1c(-c2ccc(O)cc2)sc2cc(O)ccc12 | inactive | 13.7 µM (active) [middle of 4 runs] |
| CCC(C)(C)c1cc(O)c(C(C)(C)CC)cc1O | inactive | – |
| CC(=O)CCc1ccc(O)cc1 | inactive | – |
| COc1ccc(OC)cc1 | inactive | – |
| Cc1cccc(O)c1 | inactive | – |
| CCCCCCOC(C)=O | inactive | – |
| CCCCOCCOCCOCCO | inactive | – |
| C=C(C)C(=O)OCCC(C)OC(=O)C(=C)C (stereo not given) | – | 47 µM (active) |
| C1CCCNCC1 | inactive | – |
| C=C(C)C(=O)OCCOCCOC(=O)C(=C)C | inactive | – |

| SMILES | outcome | AC50 |
| --- | --- | --- |
| CC(C)COC(=O)c1ccccc1O | inactive | – |
| CCCCCCCC(=O)N(C)C | inactive | – |
| Cc1cc(N)n(-c2ccccc2)n1 | inactive | – |
| CCCCCCCC1CCCC1=O (stereo not given) | inactive | – |
| CNC(=C[N+](=O)[O-])NCCSCc1ccc(CN(C)C)o1 | inactive | – |
| CC(C)N1C(=O)c2ccccc2C1=O | inactive | – |
| CC(=O)Nc1cc(S(=O)(=O)O)cc2cc(S(=O)(=O)O)c(N=Nc3ccccc3)c(O)c12 | inactive | – |
| CCCCCCCCCCCCOC(C)=O | inactive | – |
| CCCCCCCCCC(=O)OCC | – | 84.8 µM (active) |
| O=S1(=O)CC(Cl)(Cl)C(Cl)(Cl)C1 | inactive | – |
| C=C(C)C(=O)OCCN(C)C | inactive | – |
| CCCCCCCCSCc1cc(C)c(O)c(CSCCCCCCCC)c1 | inactive | – |
| CC(C)OB(OC(C)C)OC(C)C | inactive | – |
| c1ccc(Cc2ccccc2)cc1 | inactive | – |
| Cc1cc(O)c(C)c(C)c1O | – | 32.4 µM (active) |
| CCOC(=O)CCCCCCCCC(=O)OCC | inactive | – |
| Nc1ccc(O)c(N)c1 | inactive | – |
| CC(C)=CC(=O)O | inactive | – |
| C=C1CC/C=C(\C)CC[C@@H]2[C@@H]1CC2(C)C | inactive | – |
